Assay [1] can be described thus: Nuclear factor erythroid 2-related factor 2/antioxidant responsive element (Nrf2/ARE) small molecule agonists: qHTS cell viability counter screen in human keratinocytes (AID 1919968; active = well fitted curve in the direction sought with a large enough effect in the repeat runs; an effect the other way counts as inactive or inconclusive; also: nearly all actives have a fitted effect of over 55% in size). In short, it runs like this:
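HaCaT ARE reporter line, 1,500 cells/well; 5 h settle, 37 C/5% CO2; cpd in DMSO pinned; 23 h exposure; CellTiter-Fluor, 1 h; fluorescence.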

For assay [2], the target named is Gonadotropin-releasing hormone receptor (Homo sapiens) (UniProt P30968). In words: Human gonadotropin-releasing hormone receptor (GnRHR) small molecule agonists, calcium flux assay in GnRHR-HEK293 cells (AID 1920063). Also: nearly all actives have a fitted effect of over 35% in size. Also: potency is read from the fitted curve at half-maximal effect. The procedure, abridged: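 GnRHR-HEK293, 1500 cells/well, 18 h 37 C/5% CO2; Ca dye 1 h 37 C; cpd pinned (DMSO), agonist mode; kinetic FL 480/540, 3 min, 1 s reads; 15 conc, n=3.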

The target of assay [3] is KiSS-1 receptor (Homo sapiens) (UniProt Q969F8). Description: Human kisspeptin (KISS1R) small molecule agonists, calcium flux assay in KISS1R-HEK293 cells (AID 1920064; active = well fitted curve in the direction sought with a large enough effect in the repeat runs; an effect the other way counts as inactive or inconclusive). In short, it runs like this:
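Stable human KISS1R HEK293 line; 18 h plating, 37 C/5% CO2; calcium dye 1 h 37 C; compound pin transfer; kinetic fluorescence Ex/Em 480/540, 3 min.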

The nature of assay [4]: G protein-coupled receptor (GPCR) small molecule agonists, calcium flux assay: HEK293 wild type cell line counter screen (AID 1920065). In short, it runs like this: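 Kinetic fluorescence at Ex/Em 480/540, recorded every second over 3 min, served as the read-out after compound addition. Each compound was tested at 15 concentrations in triplicate on cells pre-loaded with calcium dye for 1 h.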

A short description of assay [5]: p53 small molecule agonists, cell-based qHTS assay with human liver microsomes: qHTS cell viability counter screen (AID 1963579). Also: nearly all actives have a fitted effect of over 45% in size. The procedure, abridged:
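Metabolic activation used human liver microsomes and NADPH, both 0.5 mg/mL final, over 16 hours at 37 C on p53RE-bla cells (4,000/well). Cytotoxicity measured by CellTiter-Glo luminescence, 30 min at room temperature.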

A short description of assay [6]: p53 small molecule agonists, cell-based qHTS assay with rat liver microsomes: qHTS cell viability counter screen (AID 1963580). Also: nearly all actives have a fitted effect of over 45% in size. In short, it runs like this: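 HCT-116 p53RE-bla, 4,000 cells/well, 5 h pre-incubation; cpd + rat liver microsomes 0.5 mg/mL + NADPH 0.5 mg/mL (final); 16 h, 37 C; CellTiter-Glo, 30 min RT; luminescence.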
Assay [7] in a line: p53 small molecule agonists, cell-based qHTS assay: qHTS cell viability counter screen (AID 1963581). Also: nearly all actives have a fitted effect of over 45% in size. In short, it runs like this: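 HCT-116 p53RE-bla cells, 4,000/well, plated 5 h before compound pin transfer; 16 h at 37 C; bla substrate 2 h RT; then CellTiter-Glo, 30 min RT, luminescence.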
In assay [8] the target is 5-hydroxytryptamine receptor 2A (Homo sapiens) (UniProt P28223). Description: 5-hydroxytryptamine receptor 2A (HTR2A) small molecule antagonists, cell-based qHTS assay (AID 1963586). Also: nearly all actives have a fitted effect of over 45% in size. The procedure, abridged:
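Antagonist-mode intracellular calcium assay: DOI (4 nM) added after 5 min compound pre-incubation at room temperature to dye-loaded HTR2A-CHO cells. Fluorescence followed for 3 min, sampled every second.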

The target is the same in assay [9]. Description: 5-hydroxytryptamine receptor 2A (HTR2A) small molecule agonists, cell-based qHTS assay (AID 1963587). Also: nearly all actives have a fitted effect of over 30% in size. In short, it runs like this: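 Kinetic calcium-flux fluorescence (2 min, 1 sec intervals) after compound addition in agonist mode. HTR2A-CHO cells were cultured 18 h, then dye-loaded 1 h at 37 C.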
Assay [10] addresses Muscarinic acetylcholine receptor M1 (Homo sapiens) (UniProt P11229). Description: Cholinergic receptor muscarinic 1 (CHRM1) small molecule antagonists, cell-based qHTS assay (AID 1963588). Also: nearly all actives have a fitted effect of over 40% in size. Also: potency is read from the fitted curve at half-maximal effect. In short, it runs like this: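 CHRM1-CHO calcium-flux assay, antagonist mode. Cells were seeded 18 h, dye-loaded 1 h at 37 C and given compound for 5 min at RT, then acetylcholine was added at 50nM. FDSS fluorescence was read 3 min; 15 concentrations, three runs.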

The target is the same in assay [11]. Description: Cholinergic receptor muscarinic 1 (CHRM1) small molecule agonists, cell-based qHTS assay (AID 1963589). Also: nearly all actives have a fitted effect of over 35% in size. The procedure, abridged:
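Human M1 in stable CHO line; 18 h plating, 1 h dye load 37 C; cpd added (agonist mode); Ca2+ fluorescence kinetic read, 1 s intervals; 15 conc, 3 runs.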

A short description of assay [12]: cAMP Responsive Elements (CRE) small molecule agonists, cell-based qHTS assay (AID 1963590). In short, it runs like this: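 HEK 293T CRE-bla, 2,000 cells/well, 18 h preincubation 37 C/5% CO2; cpds (DMSO) pinned, 3 h; LiveBLAzer B/G FRET substrate, 2 h RT.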
Assay [13] can be described thus: cAMP Responsive Elements (CRE) small molecule antagonists, cell-based qHTS assay (AID 1963591; active = well fitted inhibition curve with a large enough effect in the signal ratio in the repeat runs, not every such curve was filed as active; the % refers to the signal ratio). In short, it runs like this:
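Beta-lactamase reporter read by FRET substrate (LiveBLAzer B/G) after 2 h at room temperature. CRE-bla HEK293T cells had received compound plus 0.25 uM (final) NKH477 for 3 h at 37 °C.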

Assay [14] has as its target Beta-2 adrenergic receptor (Homo sapiens) (UniProt P07550). Description: Adrenergic beta2 receptor (ADRB2) small molecule antagonists, cell-based qHTS assay (AID 1963592). Also: series mostly up to about 92 µM; nearly all actives have a fitted effect of over 50% in size. The procedure, abridged:
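Cells (CHO, stable ADRB2 overexpression) incubated 18-20hr at 37C; compounds added from DMSO; agonist mix (1nM isoproterenol, 100uM IBMX, 25uM Ro-20-1724) added; 0.5hr RT; d2-cAMP and anti-cAMP-cryptate added; 1hr RT; 665/615 nm read.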

Assay [15] deals with D(2) dopamine receptor (Homo sapiens) (UniProt P14416). In words: Dopamine D2 receptor (DRD2) small molecule agonists, cell-based qHTS assay (AID 1963594). Also: nearly all actives have a fitted effect of over 35% in size. Also: potency is read from the fitted curve at half-maximal effect. The procedure, abridged:
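cAMP accumulation in DRD2-HEK293 cells measured by HTRF after 1 h detection; compounds added 10 min before NKH477 (200nM […]) forskolin-analogue stimulation, 30 min at room temperature, with Ro20-1724 present at 0.1 mM final.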

The nature of assay [16]: p53 small molecule agonists, cell-based qHTS assay with rat liver microsomes (AID 1963578). The procedure, abridged: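 Metabolic activation by rat liver microsomes and NADPH, each 0.5 mg/mL final, added right after compounds to p53RE-bla reporter cells (4,000/well, plated 5 h earlier). 16 h at 37 C, then LiveBLAzer substrate for 2 h at room temperature in the dark; fluorescence read-out.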

Assay [17] in a line: p53 small molecule agonists, cell-based qHTS assay (AID 1963582; active = well fitted activation curve with a large enough effect in the signal ratio in the repeat runs, not every such curve was filed as active; the % refers to the signal ratio). In short, it runs like this:
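Reporter line: p53RE-bla. Pre-incubation 5 h, 37 C, 5% CO2; compound (DMSO, pin tool) 16 h, 37 C; B/G FRET substrate 2 h RT; fluorescence intensity read.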

Assay [18] concerns the target Beta-2 adrenergic receptor (Homo sapiens) (UniProt P07550). Description: Adrenergic beta2 receptor (ADRB2) small molecule agonists, cell-based qHTS assay (AID 1963593). Also: potency is read from the fitted curve at half-maximal effect.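 As to activation: CHO cells stably overexpressing human ADRB2.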 The procedure, abridged:
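CHO cells stably over-expressing ADRB2 were plated overnight at 37C, then dosed with compounds plus a stimulation mix containing 100uM IBMX and 25uM Ro-20-1724 for 0.5hr at room temperature. cAMP was measured by HTRF competition, 1hr.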

Assay [19] has as its target D(2) dopamine receptor (Homo sapiens) (UniProt P14416). Description: Dopamine D2 receptor (DRD2) small molecule antagonists, cell-based qHTS assay (AID 1963595; active = well fitted inhibition curve with a large enough effect in the signal ratio in the repeat runs, with a control signal flat; the % refers to the signal ratio; also: potency is read from the fitted curve at half-maximal effect). In short, it runs like this: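 HEK293 cells stably expressing DRD2, preincubated with 0.1 mM Ro20-1724 and compounds 10 min, were stimulated with 200 nM NKH477 plus 12 nM quinpirole for 30 min at room temperature; cAMP measured by HTRF (665/620 nm).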

The nature of assay [20]: p53 small molecule agonists, cell-based qHTS assay with human liver microsomes (AID 1963577).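 Also: p53 response element beta-lactamase reporter cells with liver microsomes plus NADPH.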 In short, it runs like this: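 With metabolic activation: human liver microsomes (0.5 mg/mL final) plus NADPH (0.5 mg/mL final) added alongside compounds to p53RE-bla cells; 16 h 37 C exposure; beta-lactamase read by LiveBLAzer fluorescence.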

The structures appear in SMILES notation. Unmarked numbers belong to inactive results. Results filed as inconclusive are left out. Activity calls are given as the source filed them. Unless noted, calls follow the shape of the full dose curve.

Gonadotropin-releasing hormone receptor (Homo sapiens), sequence (P30968 whole entry, looked up): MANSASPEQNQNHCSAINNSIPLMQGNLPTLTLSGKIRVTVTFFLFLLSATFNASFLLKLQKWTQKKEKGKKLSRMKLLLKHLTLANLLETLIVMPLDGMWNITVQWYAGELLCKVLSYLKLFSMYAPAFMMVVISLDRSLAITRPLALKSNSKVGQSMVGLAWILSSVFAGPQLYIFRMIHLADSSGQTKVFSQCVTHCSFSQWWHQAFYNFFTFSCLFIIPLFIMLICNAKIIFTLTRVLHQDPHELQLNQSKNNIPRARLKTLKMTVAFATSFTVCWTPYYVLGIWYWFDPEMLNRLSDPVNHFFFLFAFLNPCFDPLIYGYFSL
KiSS-1 receptor (Homo sapiens), sequence (Q969F8 whole entry, looked up): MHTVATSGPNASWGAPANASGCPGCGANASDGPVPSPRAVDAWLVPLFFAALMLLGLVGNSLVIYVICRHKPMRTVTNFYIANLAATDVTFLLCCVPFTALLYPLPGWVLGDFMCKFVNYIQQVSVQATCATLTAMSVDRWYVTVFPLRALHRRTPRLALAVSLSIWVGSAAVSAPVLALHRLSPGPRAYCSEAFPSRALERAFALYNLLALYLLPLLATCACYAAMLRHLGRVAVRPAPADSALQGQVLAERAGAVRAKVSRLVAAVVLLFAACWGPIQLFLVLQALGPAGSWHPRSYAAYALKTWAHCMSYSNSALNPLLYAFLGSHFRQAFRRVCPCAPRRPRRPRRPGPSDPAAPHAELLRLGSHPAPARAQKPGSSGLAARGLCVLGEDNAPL
Muscarinic acetylcholine receptor M1 (Homo sapiens), sequence (P11229 whole entry, looked up): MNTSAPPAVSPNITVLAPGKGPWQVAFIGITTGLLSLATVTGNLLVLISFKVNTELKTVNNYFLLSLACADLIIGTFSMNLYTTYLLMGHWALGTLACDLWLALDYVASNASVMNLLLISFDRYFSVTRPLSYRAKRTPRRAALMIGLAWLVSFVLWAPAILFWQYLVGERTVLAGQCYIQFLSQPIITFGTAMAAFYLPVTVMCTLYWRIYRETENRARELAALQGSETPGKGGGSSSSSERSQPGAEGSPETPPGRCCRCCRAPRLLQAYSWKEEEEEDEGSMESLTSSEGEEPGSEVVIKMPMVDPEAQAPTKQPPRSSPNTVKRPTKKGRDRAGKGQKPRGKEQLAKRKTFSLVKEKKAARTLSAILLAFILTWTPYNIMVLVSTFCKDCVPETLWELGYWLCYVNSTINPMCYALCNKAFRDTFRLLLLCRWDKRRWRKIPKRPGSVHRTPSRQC
5-hydroxytryptamine receptor 2A (Homo sapiens), sequence (P28223 whole entry, looked up): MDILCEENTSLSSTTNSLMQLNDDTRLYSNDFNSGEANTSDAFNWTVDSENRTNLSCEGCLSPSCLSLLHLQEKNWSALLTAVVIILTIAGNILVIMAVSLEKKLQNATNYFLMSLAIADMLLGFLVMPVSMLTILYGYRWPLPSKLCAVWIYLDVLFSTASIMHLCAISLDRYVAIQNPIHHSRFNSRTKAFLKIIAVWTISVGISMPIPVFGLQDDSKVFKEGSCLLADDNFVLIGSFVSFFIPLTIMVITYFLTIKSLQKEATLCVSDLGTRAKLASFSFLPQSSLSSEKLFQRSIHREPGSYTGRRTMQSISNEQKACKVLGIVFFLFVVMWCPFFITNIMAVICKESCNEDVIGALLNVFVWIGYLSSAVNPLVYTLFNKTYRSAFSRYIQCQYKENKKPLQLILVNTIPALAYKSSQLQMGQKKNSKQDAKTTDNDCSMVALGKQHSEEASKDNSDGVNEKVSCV
D(2) dopamine receptor (Homo sapiens), sequence (P14416 whole entry, looked up): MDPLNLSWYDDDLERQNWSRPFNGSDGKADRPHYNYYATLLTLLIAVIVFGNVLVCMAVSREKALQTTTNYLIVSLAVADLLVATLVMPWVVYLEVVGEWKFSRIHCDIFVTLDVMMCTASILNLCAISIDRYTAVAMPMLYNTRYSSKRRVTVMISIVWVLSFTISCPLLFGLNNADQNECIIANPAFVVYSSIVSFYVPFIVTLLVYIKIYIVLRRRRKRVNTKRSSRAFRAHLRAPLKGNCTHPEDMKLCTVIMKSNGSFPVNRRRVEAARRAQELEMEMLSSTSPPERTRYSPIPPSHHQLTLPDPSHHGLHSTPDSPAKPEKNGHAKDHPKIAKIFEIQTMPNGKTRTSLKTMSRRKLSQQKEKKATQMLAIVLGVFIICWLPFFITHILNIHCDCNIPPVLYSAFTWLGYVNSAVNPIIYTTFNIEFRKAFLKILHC
Beta-2 adrenergic receptor (Homo sapiens), sequence (P07550 whole entry, looked up): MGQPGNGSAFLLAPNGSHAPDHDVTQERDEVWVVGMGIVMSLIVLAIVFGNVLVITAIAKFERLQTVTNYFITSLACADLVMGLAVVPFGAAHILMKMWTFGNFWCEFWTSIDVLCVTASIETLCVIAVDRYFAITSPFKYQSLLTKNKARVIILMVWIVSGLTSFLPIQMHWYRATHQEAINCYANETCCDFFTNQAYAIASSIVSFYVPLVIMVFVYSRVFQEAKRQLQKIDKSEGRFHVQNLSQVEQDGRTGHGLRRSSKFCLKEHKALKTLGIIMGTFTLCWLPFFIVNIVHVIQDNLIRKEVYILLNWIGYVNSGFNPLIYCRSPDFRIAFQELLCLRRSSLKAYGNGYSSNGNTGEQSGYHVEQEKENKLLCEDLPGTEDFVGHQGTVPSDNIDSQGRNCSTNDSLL

Regarding `CC(=O)[O-].CC(=O)[O-].O.O.[Zn+2]`, the Potency result in [1], in assay [2], in [3], in assay [4], in assay [5] and in assay [6] was “inactive” each time. The Potency entry in assay [7], in assay [8], in assay [9], in [10], in [11] and in [12] was “inactive” each time. Besides, the Potency entry in assay [13], in assay [14] and in [15] was “inactive” each time.
As for `CNCC(=O)c1ccc(O)c(O)c1`, the Potency result in assay [1], in [3], in assay [4], in assay [16], in assay [6] and in [7] was “inactive” each time. Further, the Potency result in assay [17], in assay [8], in assay [9], in [10], in [11] and in [13] was “inactive” each time. For the same molecule, the Potency in [2] was 5.35 µM (active); in assay [18], 0.531 µM (active); in assay [15], 26.6 µM (active); in [19], 26.6 µM (active).
Turning to `COP(=S)(OC)Oc1cc(Cl)c(I)cc1Cl`, the Potency entry in assay [1], in [2], in assay [3], in [4], in assay [5] and in assay [6] was “inactive” throughout. Also, the Potency entry in assay [7], in assay [8], in assay [9], in assay [10], in assay [11] and in [12] was “inactive” throughout. Besides, the Potency result in [13], in [14], in [18], in [15] and in [19] was “inactive” each time.
With `CCCCn1cc[n+](C)c1` (tested in a mixture with another compound), the Potency entry in assay [1], in assay [2], in [3], in [4], in assay [5] and in [6] was “inactive” in each case. Besides, the Potency entry in assay [7], in assay [9], in assay [10], in assay [11], in assay [12] and in [13] was “inactive” in each case. Moreover, the Potency result in [14] and in [19] was “inactive” in each case.
Consider `O=[N+]([O-])[O-].[Tl+]`, for which the Potency result in [1], in assay [2], in assay [3], in assay [4], in assay [5] and in [6] was “inactive” throughout. The Potency result in [7], in [8], in assay [9], in assay [10], in assay [11] and in [12] was “inactive” in each case. Also, the Potency entry in assay [13] and in [19] was “inactive” in each case.
With `Clc1ccc(C(OCCN2CCCCC2)c2ccccc2)cc1` (stereo not drawn), the Potency result in [1], in assay [2], in [3], in assay [4], in [5] and in [6] was “inactive” in each case. Further, the Potency result in assay [9], in assay [11], in [13], in [14], in [18] and in [15] was “inactive” throughout. Moreover, in assay [10], the Potency is 0.46 µM (active).
Take `CON(C)C(=O)Nc1ccc(Br)c(Cl)c1`: the Potency entry in assay [1], in assay [2], in assay [3], in [4], in [5] and in assay [6] was “inactive” throughout. In addition, the Potency entry in [8], in assay [9], in assay [10], in assay [11], in [12] and in assay [13] was “inactive” in each case. Also, the Potency result in [14], in assay [15] and in assay [19] was “inactive” each time.
As to `COC(=O)C(C)N(C(=O)Cc1ccccc1)c1c(C)cccc1C` (stereo not drawn), the Potency entry in [1], in assay [2], in [3], in [20], in assay [16] and in [5] was “inactive” throughout. Moreover, the Potency entry in assay [6], in assay [7], in [8], in assay [10], in [11] and in [14] was “inactive” in each case. The Potency result in assay [15] and in assay [19] was “inactive” throughout.

Values taken from PubChem BioAssay (Tox21).
